From PubChem BioAssay (NCATS)
Results filed as inconclusive are left out. A call without a number means that no potency is given here. Activity calls are given as the source filed them. The call rests on the fitted dose curve; in most records, active means well fitted cell-killing curve with a large enough effect; inconclusive means small, poorly fitted or top-dose-only effect; inactive means flat fitted curve, though single readings scatter.

assay: Quantitative highthroughput screen to assess conditional lethalithy of P12 Ichikawa cells grown in RPMI1640 with dialyzed fetal bovine serum (RPMI+ds) (AID 1963880); settings: ATP luminescence, 48 h; Potency: P12-Ichikawa viability; series mostly up to 45.8 µM; further: nearly all actives have a fitted effect of over 35% in size
Source text: Assay Provider: Jason Cantor Ph.D.
Department of Biochemistry
University of Wisconsin-Madison, Madison, WI, USA
Chemical screening studies have identified drug sensitivities across hundreds of cancer cell lines but most putative therapeutics fail to translate. Discovery and development of drug candidates in models that more accurately reflect nutrient levels in human blood is a major challenge. Here we performed high-throughput screens in conventional versus Human Plasma-Like Medium (HPLM) to identify compounds that were "missed" when screening using the artificial culture condition. Sets of conditional anticancer compounds spanned phases of clinical development and included non-oncology drugs were assessed. […] We also traced conditional phenotypes for several chemotherapeutics to availability of HPLM-specific metabolites and confirmed others for compounds whose reported targets are encoded by nonessential genes. Our findings establish generalizable strategies for exploiting conditional lethality in HPLM to reveal therapeutic candidates and mechanisms of action in cancer cells.
Described herein are the results of each viability screens against three cell lines: NOMO1 (an acute myeloid leukemia cell line); P12-Ichikawa (a T-cell acute lymphoblastic leukemia); and SEM (a B-cell ALL). Each assay was screened using 3 different cell culture media: homemade human plasma-Like medium with 10% dialyzed fetal bovine serum (HPLM+ds); RPMI1640 with 10% untreated FBS and 5mM glucose (RPMI+s); and RPMI1640 with 10% dialyzed fetal bovine serum and 5 mM glucose (RPMI+ds).
PROTOCOL TABLE (as described by Inglese J, Shamu CE and Guy RK. 2007)
SEQUENCE No. (e.g., 1, 2, 3, etc.); […] (e.g., Cells, Incubation, Reagent, etc.); VALUE and DESCRIPTION.
1; Cells; 5 uL; white, solid bottom 1536-well Greiner assay plate.
2; Compounds; 23 nL; Kalypsis pin tool (Wako USA) equipped with a 1536-well pin head to transfer to the assay plates.
3; Incubation; 48 hours; 37C incubation.
4; Reagent; 3 uL; CellTiter Glo (Promega).
5; Incubation; 5 min, room temperature
6; Detection; Luminescence, Viewlux PerkinElmer.
NOTES (numbers refer to Sequence numbers above)
1. Briefly, 5 ul of cell reagent was dispensed using a Multidrop Combi Dispenser. The NOMO1 and SEM cells were plated at 500 cells/well and the P12-Ichikawa line at 1000 cells/well.
2. After seeding the cells, 23 nL of MIPE 4.1 library compounds (in DMSO) were added to each plate using a Kalypsys 1536 Pintool dispenser. Bortezomib at final concentration of […] and DMSO were added to each plate as positive and negative controls respectively. For each screen, MIPE 4.1 compounds were added over an eleven-point concentration range […] in 3-fold dilutions.
3. Each plate was covered with a stainless steel gasketed lid to prevent evaporation and incubated for 48 hour at 37C, 95% relative humidity, and 5% CO2.
4-5. Three microliter CellTilter-GloTM luminescent substrate mix (Promega) reagent was added to the assay plate and incubated at room temperature for 5 min.
6. The luminescence signal was measured using a ViewLux (PerkinElmer) multiplate reader with a 2 second exposure time per plate. Data for each compound were normalized as percent viability such that measurements for DMSO and the empty well controls in each plate were defined as 100% and 0%, respectively.
Potency means the concentration at half of the fitted maximal effect.

Row | SMILES | Potency
1 | O=c1[nH]c2ccccc2n1CCCN1CCC(n2c(=O)[nH]c3cc(Cl)ccc32)CC1 | inactive
2 | COc1ccc(CC2NCCc3cc(OC)c(OC)cc32)cc1OC (stereo not given) | inactive
3 | C[C@]12CC[C@H]3[C@@H](CCC4=CC(=O)CC[C@@]43C)[C@H]1CC[C@H]2O | inactive
4 | COC[C@H]1OC(=O)c2coc3c2[C@@]1(C)C1=C(C3=O)C2CCC(=O)[C@@]2(C)C[C@H]1OC(C)=O (stereo not given in full) | inactive
5 | C[C@@H]1[C@@H](C(=O)C[C@H]2O[C@@H]3O[C@]4(C)CC[C@@H]5[C@H](C)CC[C@@H]([C@H]2C)[C@@]35OO4)O[C@@H]2O[C@]3(C)CC[C@H]4[C@H](C)CC[C@@H]1[C@@]24OO3 | 16.6 µM (active)
6 | CCC1(c2ccc(N)cc2)CCC(=O)NC1=O (stereo not given) | inactive
7 | C=C(C)[C@H]1Cc2c(ccc3c2O[C@@H]2COc4cc(OC)c(OC)cc4[C@@H]2C3=O)O1 | 4.69 µM (active)
8 | C[C@@H]1CC[C@@]2(OC1)O[C@H]1C[C@H]3[C@@H]4CC=C5C[C@@H](O[C@@H]6O[C@H](CO)[C@@H](O[C@@H]7O[C@@H](C)[C@H](O)[C@@H](O)[C@@H]7O)[C@H](O)[C@@H]6O[C@@H]6O[C@@H](C)[C@H](O)[C@@H](O)[C@@H]6O)CC[C@]5(C)[C@@H]4CC[C@]3(C)[C@@H]1[C@H]2C | 23.5 µM (active)
9 | C[C@]12CC[C@@H]3[C@@H](CCC4=CC(=O)CC[C@@H]43)[C@@H]1CC[C@@H]2OC(=O)CCc1ccccc1 | inactive
10 | CC(C)C[C@H](CN)CC(=O)O | inactive
11 | COc1ccc2c(c1OC)CN1CCc3cc4c(cc3C1C2)OCO4 (stereo not given) | 1.66 µM (active)
12 | COC1(CS(=O)c2ccccc2)CCN(CCc2c[nH]c3ccc(F)cc23)CC1 (stereo not given) | inactive
13 | C[C@@H]1O[C@@H](O[C@@H]2C=C3CC[C@@H]4[C@@H](CC[C@]5(C)[C@H](c6ccc(=O)oc6)CC[C@@]45O)[C@@]3(C)CC2)[C@H](O)[C@H](O)[C@H]1O | 0.0235 µM (active)
14 | CCOC(=O)Nc1ccc(NCc2ccc(F)cc2)cc1N | inactive
15 | CC1(N2CCC(n3c([C@@H]4CCCNC4)nc4ccccc43)CC2)CCCCCCC1 | 13.2 µM (active)
16 | CC(=O)Nc1ccc(OC[C@](C)(O)C(=O)Nc2ccc([N+](=O)[O-])c(C(F)(F)F)c2)cc1 | inactive
17 | O=S(=O)(F)Cc1ccccc1 | inactive
18 | C[C@H]1CCCC=CC2C[C@H](O)C[C@@H]2[C@H](O)C=CC(=O)O1 (stereo not given in full) | 0.0235 µM (active)
19 | CCN1C[C@]2(OC(=O)c3ccccc3NC(C)=O)CC[C@H](OC)[C@@]34[C@H]5CC6[C@@H](OC)C[C@](O)(C(C[C@@H]23)[C@@H]14)[C@@]5(O)[C@@H]6OC | inactive
20 | N[C@@H](Cc1ccc(N(CCCl)CCCl)cc1)C(=O)O | 5.9 µM (active)

Row | SMILES | Potency
21 | C[C@]12CC[C@@H]3c4ccc(OC(=O)N(CCCl)CCCl)cc4CC[C@H]3[C@@H]1CC[C@@H]2OP(=O)(O)O | inactive
22 | CCN(CC)C(=O)c1ccc(C2=CC3(CCNCC3)Oc3cccc(O)c32)cc1 | inactive
23 | CCCC[N+]1(C)[C@H]2CC(OC(=O)[C@H](CO)c3ccccc3)C[C@H]1[C@H]1O[C@H]12 (stereo not given in full) | inactive
24 | O=C1C=CC[C@@H]2[C@H]3CCCN4CCC[C@@H](CN12)[C@@H]34 | inactive
25 | C[C@]12CC[C@H]3[C@@H](CCC4=CC(=O)CC[C@@]43C)[C@H]1CC[C@H]2OC(=O)CCC1CCCC1 | inactive
26 | Cc1sc2c(c1C)C(c1ccc(Cl)cc1)=N[C@@H](CC(=O)OC(C)(C)C)c1nnc(C)n1-2 | 2.64 µM (active)
27 | O=[N+]([O-])c1ncc[nH]1 | inactive
28 | C[C@]12CCC(=O)C=C1CC[C@@H]1[C@H]3CC[C@](C)(O)[C@@]3(C)CC[C@@H]12 | inactive
29 | CC(N[C@H]1C[C@H]1c1ccccc1)c1ccc2c(c1)OCCO2 (stereo not given in full) | inactive
30 | CNCC(O)c1ccc(O)cc1 (stereo not given) | inactive
31 | CC(=O)OCC1=C(C(=O)O)N2C(=O)[C@@H](N)[C@@H]2SC1 | 2.35 µM (active)
32 | NCC1(CC(=O)O)CCCCC1 | inactive
33 | CC(=CCCC1=CCC(C2=CC(=O)OC2O)OC1O)CCC1=C(C)CCCC1(C)C (stereo not given) | inactive
34 | O=C(Oc1ccc([N+](=O)[O-])cc1)N1CCN(Cc2cccc(Oc3ccccc3)c2)CC1 | inactive
35 | COc1cc2cc(c1Cl)N(C)C(=O)C[C@H](OC(=O)C(C)C)[C@]1(C)O[C@H]1[C@H](C)[C@@H]1C[C@@](O)(NC(=O)O1)[C@H](OC)C=CC=C(C)C2 | inactive
36 | CC(C)N[C@@H]1CCn2c(=O)[nH]c3cccc(c32)[C@@H]1O | inactive
37 | Cn1cc(C2=C(c3cn(C4CCN(Cc5ccccn5)CC4)c4ccccc34)C(=O)NC2=O)c2ccccc21 | inactive
38 | Cc1cccc(C)c1NC(=O)CN1CCCC1=O | inactive
39 | Clc1ccccc1C(c1ccccc1)(c1ccccc1)n1cccn1 | inactive
40 | C[C@]12CCC(=O)C(O)=C1CC[C@@H]1[C@H]3CCC(=O)[C@@]3(C)CC[C@@H]12 | inactive
